These results are taken from PubChem BioAssay (NCATS).

Records with an inconclusive call do not appear. Active and inactive are the calls of the source. Unless noted, calls follow the shape of the dose curve; as a rule, active = well fitted curve in the direction sought with a large enough effect; inconclusive = small, poorly fitted or top-dose-only effect, or another doubt; inactive = no such curve, though single readings can be large; an effect the other way counts as inactive or inconclusive.

The nature of experiment [1]: qHTS assay for small molecule agonists of retinoid X receptor alpha signaling (AID 588544; calls by dose curve;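 as to activation: 0% = DMSO basal wells and 100% = reference agonist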). Particulars: HEK293T RXRa-UAS-bla, beta-lactamase reporter, 18 h; 530 nm emission. A general note: In qHTS, concentration-response curves come from the screen itself.
Experiment [2] deals with Retinoic acid receptor RXR-alpha (Homo sapiens) (UniProt P19793). Described as above. Particulars: HEK293T RXRa-UAS-bla, beta-lactamase reporter, 18 h; series mostly up to 76.7 µM.
The nature of experiment [3]: qHTS assay for small molecule antagonists of retinoid X receptor alpha signaling (AID 588546; active = well fitted inhibition curve with a large enough effect in the signal ratio, with a control signal flat, not every such curve was filed as active; the % refers to the signal ratio;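 also: cells stimulated with 9-cis-retinoic acid as agonist; % is scaled to controls: 0 for no effect and ±100 for the full control effect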). Particulars: HEK293T RXRa-UAS-bla, beta-lactamase ratio, antagonist mode; measured here: W530 green channel, cytotoxicity proxy. Put shortly: (§1)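 Beta-lactamase reporter inhibition, read as CCF4 fluorescence ratio (ex 405, em 460/530 nm) after 2 h at RT. HEK293T UAS-bla cells, 2500/well, were stimulated with 9-cis-RA at 500 or 100 nM final alongside test compound for 18 h at 37 C.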

Experiment [4] concerns the target Retinoic acid receptor RXR-alpha (Homo sapiens) (UniProt P19793). The experiment is described as above. Particulars: HEK293T RXRa-UAS-bla, beta-lactamase ratio, antagonist mode. Put shortly:
as §1

Experiment [5] has as its target Voltage-gated inwardly rectifying potassium channel KCNH2 (Homo sapiens) (UniProt Q12809). As to the kind of experiment: qHTS Assay for Small Molecule Inhibitors of the Human hERG Channel Activity (AID 588834).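 Also: top concentration of the series differs between compounds; % is scaled to controls: 0 for no effect and ±100 for the full control effect; lower thallium flux fluorescence means stronger hERG block; nearly all actives have a fitted effect of over 50% in size.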 Particulars: U2OS BacMam hERG, FluxOR thallium flux fluorescence; series mostly up to 92.2 µM. Put shortly: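 In hERG-transduced U2OS cells, dye-loaded for 1 hr at room temperature in dark, test compounds incubated 10 min at 37 °C before thallium stimulation. AC50 values derived by Hill modelling of concentration-response.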

The nature of experiment [6]: qHTS assay for small molecule agonists of the antioxidant response element (ARE) signaling pathway (AID 651741; active = well fitted activation curve with a large enough effect in the signal ratio; the % refers to the signal ratio; also: % of control where 0% means no effect). To be noted: HepG2 ARE-bla reporter, beta-lactamase FRET ratio, 16 h; series mostly up to 96 µM. Put shortly:
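Stably integrated ARE-beta-lactamase reporter HepG2 cells; 16 h compound incubation, 37 C; LiveBLAzer FRET substrate 2 h at room temperature; fluorescence intensity.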

Experiment [7] in a line: qHTS assay for small molecule activators of the p53 signaling pathway (AID 651743; active = well fitted activation curve with a large enough effect in the signal ratio, not every such curve was filed as active; the % refers to the signal ratio; also: % of control where 0% means no effect). To be noted: HCT-116 p53RE-bla, beta-lactamase FRET ratio, 16 h; stronger effect = higher value. Put shortly: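 Following 16 hours of compound exposure at 37 C, HCT-116 cells bearing the p53RE-bla reporter were loaded with LiveBLAzer B/G FRET substrate for 2 hours at room temperature and fluorescence intensity was recorded.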

Experiment [8] is described as follows: qHTS assay for small molecule disruptors of the mitochondrial membrane potential - 1 hr assay (AID 651754; calls by dose curve; also: % is scaled to controls: 0 for no effect and ±100 for the full control effect; nearly all actives have a fitted effect of over 35% in size). To be noted: series mostly up to 92.2 µM. Put shortly:
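Mitochondrial potential in living HepG2 cells after 1 hr compound treatment at 37C was read with Mito-MPS dye added for a further 30 min. Red aggregate and green monomer fluorescence were measured; loss of potential leaves dye as cytoplasmic monomers.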

Experiment [9] can be described thus: qHTS assay for small molecule disruptors of the mitochondrial membrane potential - 5 hr assay (AID 651755; calls by dose curve; also: % is scaled to controls: 0 for no effect and ±100 for the full control effect; nearly all actives have a fitted effect of over 40% in size). Particulars: JC-1-type ratio dye; series mostly up to 92.2 µM. Put shortly: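 Read-out: ratiometric Mito-MPS fluorescence, green monomer (ex 490/em 535) vs red mitochondrial aggregate (ex 540/em 590). HepG2 cells treated 5 hr at 37C before 30 min dye loading.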

The target in experiment [10] is Tumor necrosis factor (Homo sapiens) (UniProt P01375). As to the kind of experiment: qHTS assay to identify small molecules that stimulate Tumor Necrosis Factor-alpha (TNF-alpha) secretion (AID 651757; active = well fitted curve in the direction sought with a large enough effect in the signal ratio; the % refers to the signal ratio; also: 0% is about no effect). To be noted: Human cells, HTRF 665/615 ratio; series mostly up to 92.2 µM. Put shortly: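 Secreted TNF-alpha quantified by TR-FRET sandwich of two labeled anti-TNF-alpha antibodies, incubated 3 hr at room temperature. Preceded by 17 hr, 37 C compound treatment of THP-1 cells at 3000 cells/well.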

A short description of experiment [11]: qHTS assay to identify small molecules that stimulate interleukin-8 (IL-8) secretion (AID 651758; active = well fitted activation curve with a large enough effect in the signal ratio; the % refers to the signal ratio; also: 0% is about no effect). To be noted: HTRF ratio (665/615); series mostly up to 92.2 µM. Put shortly: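 Compounds are added to THP-1 cells (2000 per well) and left 16 hrs at 37 C. A labeled anti-IL-8 antibody pair is then added, and IL-8 secretion is measured by time-resolved FRET after 1-3 hrs at room temperature.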

Experiment [12] is described as follows: qHTS assay for environmental chemicals that activate the Aryl hydrocarbon Receptor (AhR) signaling pathway (AID 651777). Also: % of control where 0% means no effect; nearly all actives have a fitted effect of over 15% in size. To be noted: 1A2-DRE human hepatoma cells, luciferase, 24 h; activation: stronger effect = higher value. Put shortly: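 Stable CYP1A2 promoter/DRE-luciferase human hepatoma line treated 24 hr; One-Glo luminescence, 30 min RT.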
The target in experiment [13] is Peroxisome proliferator-activated receptor alpha (Homo sapiens) (UniProt Q07869). As to the kind of experiment: qHTS assay for small molecule agonists of the peroxisome proliferator-activated receptor alpha (PPARalpha) signaling pathway (AID 651778). Also: % of control where 0% means no effect. Particulars: PathHunter PPARalpha complementation, chemiluminescence, 6 h; stronger effect = higher value. Put shortly:
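Enzyme-fragment complementation assay in which ligand-bound PPARalpha translocates and forms an active enzyme that generates chemiluminescence. Cells were plated overnight, exposed to compound for 6 hr at 37 C, and then given detection reagent for 60 min at room temperature.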

Experiment [14] is described as follows: qHTS assay for small molecule agonists of the antioxidant response element (ARE) signaling pathway measured by Nrf2-dependant transcriptional activity - cell viability counter screen (AID 720653; active = well fitted curve in the direction sought with a large enough effect in the repeat runs; an effect the other way counts as inactive or inconclusive; also: % is scaled to controls: 0 for no effect and ±100 for the full control effect). To be noted: ARE-bla HepG2 viability, CellTiter-Glo ATP luminescence, 16 h; stronger effect = lower value. Put shortly: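 ARE-bla HepG2 cells treated with compounds for 16 h at 37C; this counter screen measures viability as intracellular ATP by CellTiter-Glo luminescence after 30 min at room temperature.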

In experiment [15] the target is Thyroid hormone receptor beta (Homo sapiens) (UniProt P10828). As to the kind of experiment: qHTS assay for small molecule agonists of thyroid hormone receptor beta signaling (AID 588545; calls by dose curve;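 also: 0% = DMSO only and 100% = 10 nM T3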). To be noted: TR-UAS-bla GripTite HEK 293, beta-lactamase ratio, agonist mode, 18 h, percent of T3 response, DMSO as zero; series mostly up to 76.7 µM. Put shortly:
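TR-UAS-bla-GripTite HEK 293 cells in medium with 2% charcoal/dextran FBS, 0.1 mM NEAA and 1 mM sodium pyruvate were treated with titrated compounds for 18 hrs at 37 C. Beta-lactamase reporter was read with CCF4 dye (ex 405, em 460/530 nm); EC50 from Hill fits.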

The target is the same in experiment [16]. As to the kind of experiment: qHTS assay for small molecule antagonists of thyroid hormone receptor beta signaling (AID 588547; active = well fitted inhibition curve with a large enough effect in the signal ratio, with a control signal flat, not every such curve was filed as active; the % refers to the signal ratio;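 also: cells stimulated with 0.4 nM T3 agonist during compound exposure; % is scaled to controls: 0 for no effect and ±100 for the full control effect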). To be noted: TR-UAS-bla HEK293, beta-lactamase ratio, antagonist mode, 18 h. Put shortly:
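TR-UAS-bla GripTite HEK293 cells in 2% charcoal/dextran FBS medium; compounds 0.59 nM to 92 uM with T3 at 0.4nM final, 18 h at 37 C. Beta-lactamase read by CCF4 fluorescence (460/530 nm); Hill fits gave IC50 and efficacy.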

The nature of experiment [17]: qHTS assay for small molecule activators of the nuclear factor-kappa B (NF-kB) signaling pathway (AID 651749; active = well fitted activation curve with a large enough effect in the signal ratio; the % refers to the signal ratio; also: % of control where 0% means no effect). To be noted: NF-kB-bla ME-180 cells, beta-lactamase FRET ratio, 16 h; stronger effect = higher value. Put shortly:
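In this qHTS format, compounds acting as activators increase NF-kB-driven beta-lactamase in ME-180 cells, measured as disrupted FRET after 16 hr exposure at 37C and 5% CO2.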

In experiment [18] the target is Nuclear receptor ROR-gamma (Homo sapiens) (UniProt P51449). As to the kind of experiment: qHTS assay for small molecule antagonists of the retinoid-related orphan receptor gamma (ROR-gamma) signaling pathway (AID 651802).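 Also: luciferase reporter luminescence driven by ROR response element; % is scaled to controls: 0 for no effect and ±100 for the full control effect; nearly all actives have a fitted effect of over 60% in size.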 Particulars: ROR-gamma antagonist cell reporter assay; series mostly up to 92.2 µM. Put shortly: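 Luminescence (One-Glo, 30 min RT) measured 16 h after compound addition and doxycycline induction at 37C. Reporter: RORE-luciferase under TET-inducible ROR-gamma in CHO cells.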

Experiment [19] is described as follows: qHTS assay for small molecule agonists of the antioxidant response element (ARE) signaling pathway measured by Nrf2-dependant transcriptional activity (AID 720636; active = well fitted curve in the direction sought with a large enough effect in the repeat runs; an effect the other way counts as inactive or inconclusive;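 also: HepG2 cells with an ARE-driven luciferase reporter; % of control where 0% means no effect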). Particulars: ARE-luc HepG2, Nrf2 luciferase reporter, 16 h; series mostly up to 92.4 µM. Put shortly:
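Reporter gene assay, HepG2 ARE-luc: 16 hr compound, 37 C, 5% CO2; read-out luciferase luminescence.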

The nature of experiment [20]: qHTS assay for small molecule antagonists of the retinoid-related orphan receptor gamma (ROR-gamma) signaling pathway - cell viability counter screen (AID 720652; active = well fitted curve in the direction sought with a large enough effect in the repeat runs; an effect the other way counts as inactive or inconclusive;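 also: compound exposure lasted 16 hr before ATP read; % is scaled to controls: 0 for no effect and ±100 for the full control effect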). Particulars: RORgamma reporter cell line viability counter screen; series mostly up to 92.2 µM. Put shortly: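 Cytotoxicity counter screen: intracellular ATP (CellTiter-Glo luminescence) measured in the doxycycline-induced CHO RORE-luciferase reporter line after 16 hr compound exposure at 37 C, 5% CO2.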

Sequence of Peroxisome proliferator-activated receptor alpha (Homo sapiens) (Q07869 whole entry, looked up, the tested form may be a part): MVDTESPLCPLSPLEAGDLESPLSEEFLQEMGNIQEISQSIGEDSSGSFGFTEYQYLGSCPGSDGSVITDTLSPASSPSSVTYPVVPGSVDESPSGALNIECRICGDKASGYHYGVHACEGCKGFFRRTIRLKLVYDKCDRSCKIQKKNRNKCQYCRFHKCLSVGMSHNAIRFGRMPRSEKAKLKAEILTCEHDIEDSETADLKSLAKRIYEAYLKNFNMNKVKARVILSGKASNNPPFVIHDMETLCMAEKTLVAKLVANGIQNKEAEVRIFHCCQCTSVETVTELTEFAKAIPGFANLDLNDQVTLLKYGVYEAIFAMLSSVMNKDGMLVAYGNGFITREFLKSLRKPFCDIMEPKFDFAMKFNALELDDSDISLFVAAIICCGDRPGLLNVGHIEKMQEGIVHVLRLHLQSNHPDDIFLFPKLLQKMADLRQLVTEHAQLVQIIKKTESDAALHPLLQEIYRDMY
Sequence of Nuclear receptor ROR-gamma (Homo sapiens) (P51449 whole entry, looked up): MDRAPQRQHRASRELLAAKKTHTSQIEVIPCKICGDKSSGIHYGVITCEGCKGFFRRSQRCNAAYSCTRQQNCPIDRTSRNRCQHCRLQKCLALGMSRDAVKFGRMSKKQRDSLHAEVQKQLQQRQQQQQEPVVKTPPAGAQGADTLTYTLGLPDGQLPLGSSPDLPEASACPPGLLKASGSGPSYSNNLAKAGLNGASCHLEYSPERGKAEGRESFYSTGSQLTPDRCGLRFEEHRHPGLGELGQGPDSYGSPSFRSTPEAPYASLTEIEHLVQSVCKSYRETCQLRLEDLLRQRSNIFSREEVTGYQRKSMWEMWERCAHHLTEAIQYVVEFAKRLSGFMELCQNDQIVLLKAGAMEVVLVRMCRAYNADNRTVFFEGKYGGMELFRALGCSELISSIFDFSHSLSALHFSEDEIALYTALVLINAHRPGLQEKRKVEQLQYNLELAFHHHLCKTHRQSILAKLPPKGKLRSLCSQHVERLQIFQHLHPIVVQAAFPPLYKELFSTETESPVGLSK
Sequence of Voltage-gated inwardly rectifying potassium channel KCNH2 (Homo sapiens) (Q12809 whole entry, looked up): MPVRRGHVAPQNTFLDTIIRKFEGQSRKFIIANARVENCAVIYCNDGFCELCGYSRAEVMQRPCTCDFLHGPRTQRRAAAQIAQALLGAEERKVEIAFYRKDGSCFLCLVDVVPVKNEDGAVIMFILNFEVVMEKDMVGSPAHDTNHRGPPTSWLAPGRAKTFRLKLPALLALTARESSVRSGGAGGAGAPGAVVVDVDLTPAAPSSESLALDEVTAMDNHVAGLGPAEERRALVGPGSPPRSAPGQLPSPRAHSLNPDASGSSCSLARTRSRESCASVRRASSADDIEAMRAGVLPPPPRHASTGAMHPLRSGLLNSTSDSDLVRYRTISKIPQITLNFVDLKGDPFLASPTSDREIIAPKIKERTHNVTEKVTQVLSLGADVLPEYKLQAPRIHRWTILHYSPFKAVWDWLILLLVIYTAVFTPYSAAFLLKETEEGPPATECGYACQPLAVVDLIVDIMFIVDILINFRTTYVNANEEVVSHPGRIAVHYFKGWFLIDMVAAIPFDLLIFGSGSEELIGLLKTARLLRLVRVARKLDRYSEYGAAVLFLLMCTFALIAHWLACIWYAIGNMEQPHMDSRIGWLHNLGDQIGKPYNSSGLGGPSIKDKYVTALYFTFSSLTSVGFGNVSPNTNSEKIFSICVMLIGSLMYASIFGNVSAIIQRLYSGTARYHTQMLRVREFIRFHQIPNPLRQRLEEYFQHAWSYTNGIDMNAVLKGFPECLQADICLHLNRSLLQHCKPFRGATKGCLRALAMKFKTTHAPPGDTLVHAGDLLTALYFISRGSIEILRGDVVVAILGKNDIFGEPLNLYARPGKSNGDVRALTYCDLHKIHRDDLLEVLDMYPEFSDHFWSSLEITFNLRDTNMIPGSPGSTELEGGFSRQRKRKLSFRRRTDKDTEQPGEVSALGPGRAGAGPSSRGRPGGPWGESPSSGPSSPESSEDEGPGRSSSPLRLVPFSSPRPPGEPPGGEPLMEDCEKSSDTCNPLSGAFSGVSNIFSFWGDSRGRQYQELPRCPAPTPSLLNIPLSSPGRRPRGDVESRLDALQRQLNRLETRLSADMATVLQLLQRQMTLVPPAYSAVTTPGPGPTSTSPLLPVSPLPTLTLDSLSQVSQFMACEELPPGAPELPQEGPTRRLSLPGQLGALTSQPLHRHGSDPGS
Sequence of Tumor necrosis factor (Homo sapiens) (P01375 whole entry, looked up): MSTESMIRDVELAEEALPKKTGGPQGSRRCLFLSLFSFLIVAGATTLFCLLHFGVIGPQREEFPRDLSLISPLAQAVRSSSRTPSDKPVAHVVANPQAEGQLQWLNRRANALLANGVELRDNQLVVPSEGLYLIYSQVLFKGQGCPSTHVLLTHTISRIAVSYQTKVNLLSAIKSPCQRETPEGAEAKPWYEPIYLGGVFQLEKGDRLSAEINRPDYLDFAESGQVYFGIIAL
Sequence of Retinoic acid receptor RXR-alpha (Homo sapiens) (P19793 whole entry, looked up): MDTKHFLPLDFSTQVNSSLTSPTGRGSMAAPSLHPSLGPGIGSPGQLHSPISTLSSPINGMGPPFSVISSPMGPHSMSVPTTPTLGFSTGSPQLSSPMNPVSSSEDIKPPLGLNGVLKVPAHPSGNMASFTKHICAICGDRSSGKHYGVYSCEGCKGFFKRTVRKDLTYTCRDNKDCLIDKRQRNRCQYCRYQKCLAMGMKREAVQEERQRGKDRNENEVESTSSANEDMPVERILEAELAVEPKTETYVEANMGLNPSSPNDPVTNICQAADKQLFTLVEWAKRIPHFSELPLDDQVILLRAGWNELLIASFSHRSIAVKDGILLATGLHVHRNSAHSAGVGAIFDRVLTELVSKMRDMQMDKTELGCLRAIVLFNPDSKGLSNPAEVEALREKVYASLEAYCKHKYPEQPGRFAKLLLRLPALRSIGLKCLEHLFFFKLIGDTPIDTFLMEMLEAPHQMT
Sequence of Thyroid hormone receptor beta (Homo sapiens) (P10828 whole entry, looked up): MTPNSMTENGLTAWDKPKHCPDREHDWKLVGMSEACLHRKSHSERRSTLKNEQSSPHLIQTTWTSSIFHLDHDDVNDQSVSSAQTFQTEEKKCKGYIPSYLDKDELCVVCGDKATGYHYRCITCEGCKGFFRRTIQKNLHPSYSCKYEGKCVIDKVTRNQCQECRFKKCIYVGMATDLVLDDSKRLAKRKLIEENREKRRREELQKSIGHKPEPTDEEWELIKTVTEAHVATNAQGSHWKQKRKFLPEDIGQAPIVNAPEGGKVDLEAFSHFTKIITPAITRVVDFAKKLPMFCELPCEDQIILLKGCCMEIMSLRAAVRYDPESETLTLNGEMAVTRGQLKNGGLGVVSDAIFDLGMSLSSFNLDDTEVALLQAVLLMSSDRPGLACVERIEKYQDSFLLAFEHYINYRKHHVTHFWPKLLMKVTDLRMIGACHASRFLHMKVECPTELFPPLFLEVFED

`Clc1cc(Cl)cc(Cl)c1`: the max response in experiment [1] was -9.27%; in experiment [3], -4.96%; in experiment [4] it was 2.45% (inactive); in experiment [13], 0.786% (inactive); in experiment [14], -5.36% (inactive). The outcome in [2] was inactive. Moreover, the Potency result in [5], in experiment [6], in [8], in experiment [9], in experiment [10] and in [11] was “inactive” each time. Further, the activation in experiment [7] was -2.32% (inactive); in [12], 2.15% (inactive).

Take `O=C(O)c1ccccc1[N+](=O)[O-]`: the max response in [1] was -10.1%; in experiment [3] it was -4.69%; in experiment [4] it was 2.43% (inactive); in experiment [13], -2.24% (inactive); in experiment [14], -13.2% (inactive). Also, the outcome in experiment [15] and in experiment [19] was inactive. Moreover, in [16], the activity change % (negative = inhibition) is 6.51% (inactive). Besides, the Potency entry in experiment [5], in [8], in experiment [9], in experiment [10], in [18] and in experiment [20] was “inactive” each time. The activation was 2% (inactive) in [7], 0.408% (inactive) in [17] and -1.41% (inactive) in experiment [12].

Regarding `Nc1ccccc1[N+](=O)[O-]`, the max response in experiment [1] is -4.62%; in experiment [3], 1.56%; in [13], -3.89% (inactive); in experiment [14], -18.4% (inactive). The call in experiment [2] and in [19] was inactive. Also, the activity change % (negative = inhibition) in experiment [16] was -6.45% (inactive). The Potency result in experiment [5], in experiment [6], in experiment [8], in experiment [9], in experiment [10] and in [18] was “inactive” each time. Further, in experiment [20], the Potency entry is “inactive”. Moreover, the figures for the activation in experiment [7], in experiment [17] and in experiment [12] were -3.02% (inactive), 0.892% (inactive) and -0.331% (inactive), respectively.

Turning to `CCCCOCCOCCSC#N`, the max response in experiment [1] is 3.38%; in experiment [3] it was -3.14%; in experiment [13], 0.043% (inactive); in experiment [14], -6.26% (inactive). For the same molecule, the molecule was classed as inactive in experiment [2] and in [19]. Also, the Potency entry in experiment [5], in experiment [6], in experiment [8], in experiment [9], in [10] and in experiment [18] was “inactive” throughout. Moreover, the Potency result in experiment [20] was “inactive”. The figures for the activation in [17] and in [12] were 0.862% (inactive) and -0.297% (inactive), respectively.

For `Nc1cccc([N+](=O)[O-])c1`, the max response in experiment [1] was -3.08%; in experiment [3], -9.54%; in experiment [4], 1.86% (inactive); in [13], -2.36% (inactive); in experiment [14] it was 11.8% (inactive). For the same molecule, the molecule was classed as inactive in [2] and in experiment [19]. Besides, the activation in experiment [7] is -4.7% (inactive); in experiment [12], 0.683% (inactive). The Potency result in [9], in [10], in [11], in experiment [18] and in experiment [20] was “inactive” in each case.

Consider `CC(C)C(C)C`, for which the max response was -13.5% in experiment [1]; -13.7% in [3]; -1.83% (inactive) in experiment [4]; -4.01% (inactive) in [13]; -1.72% (inactive) in experiment [14]. Moreover, the activity change % (negative = inhibition) in [16] is -4.52% (inactive). In addition, the Potency entry in experiment [5], in experiment [8], in experiment [9], in experiment [10], in experiment [18] and in experiment [20] was “inactive” in each case. For the same molecule, the activation in [12] is 1.04% (inactive). The molecule was called inactive in experiment [19].

Consider `CC(C)CO`, for which the max response in [1] was -16%; in experiment [3], -8.16%; in experiment [4], -7% (inactive); in [14] it was -4.27% (inactive). The result in [15] was inactive. In experiment [16], the activity change % (negative = inhibition) is -17.4% (inactive). For the same molecule, the activation is -1.15% (inactive) in experiment [17] and -1.47% (inactive) in [12]. The Potency result in experiment [9], in experiment [10], in experiment [18] and in experiment [20] was “inactive” each time.
